Experimental data as given in PubChem BioAssay (NCATS).
Values joined by “and” are separate entries in the source; they are usually repeats but may differ in a detail not shown here. Equal values may be shown once. Records with an inconclusive call do not appear. Active and inactive are the calls of the source. Unless noted, calls come from the whole dose curve; as a rule, active = well fitted curve in the direction sought with a large enough effect; inconclusive = small, poorly fitted or top-dose-only effect, or another doubt; inactive = no such curve, though single readings can be large; an effect the other way counts as inactive or inconclusive.

How the values were obtained:
CP237 = experiment: qHTS profiling for inhibitors of Plasmodium falciparum proliferation (AID 504749);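 note: 0% = DMSO vehicle and full inhibition = artemisinin control; nearly all actives have a fitted effect of over 60% in size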; settings: P. falciparum in erythrocytes, SYBR Green DNA, 72 h; series mostly up to 28.7 µM
Method in brief: (§1)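 Readout was DNA-dye fluorescence from lysed cultures, ex 485/em 535 nm. Parasitized red cells had grown 72 h with compound; data scaled between 0.29 uM artemisinin and DMSO wells and corrected using vehicle-only plates.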

CP247 = experiment: as above; settings: P. falciparum in erythrocytes, SYBR Green DNA, 72 h; series mostly up to 28.7 µM
Method in brief: as §1

CP250 = experiment: as above; settings: P. falciparum in erythrocytes, SYBR Green DNA, 72 h; series mostly up to 12.8 µM
Method in brief: as §1

CP260 = experiment: as above; settings: P. falciparum in erythrocytes, SYBR Green DNA, 72 h; series mostly up to 28.7 µM
Method in brief: as §1

CP265 = experiment: as above; settings: P. falciparum in erythrocytes, SYBR Green DNA, 72 h; series mostly up to 12.8 µM
Method in brief: as §1

CP335 = experiment: as above; settings: P. falciparum in erythrocytes, SYBR Green DNA, 72 h; series mostly up to 12.8 µM
Method in brief: as §1

P93_24 = experiment: as above; settings: P. falciparum in erythrocytes, SYBR Green DNA, 72 h; series mostly up to 28.7 µM
Method in brief: as §1

TAB165 = experiment: as above; settings: P. falciparum in erythrocytes, SYBR Green DNA, 72 h; series mostly up to 28.7 µM
Method in brief: as §1

CP201 = experiment: as above; settings: P. falciparum in erythrocytes, SYBR Green DNA, 72 h; series mostly up to 28.7 µM
Method in brief: as §1

CP215 = experiment: as above; settings: P. falciparum in erythrocytes, SYBR Green DNA, 72 h; series mostly up to 28.7 µM
Method in brief: as §1

CP268 = experiment: as above; settings: P. falciparum in erythrocytes, SYBR Green DNA, 72 h; series mostly up to 28.7 µM
Method in brief: as §1

CP291 = experiment: as above; settings: P. falciparum in erythrocytes, SYBR Green DNA, 72 h; series mostly up to 28.7 µM
Method in brief: as §1

DIV14 = experiment: as above; settings: P. falciparum in erythrocytes, SYBR Green DNA, 72 h; series mostly up to 28.7 µM
Method in brief: as §1

DIV17 = experiment: as above; settings: P. falciparum in erythrocytes, SYBR Green DNA, 72 h; series mostly up to 28.7 µM
Method in brief: as §1

PC26 = experiment: as above; settings: P. falciparum in erythrocytes, SYBR Green DNA, 72 h; series mostly up to 28.7 µM
Method in brief: as §1

[1] = Cell Viability - HUV-EC-C (AID 542); note: nearly all actives have a fitted effect of over 35% in size; note: potency is the fitted concentration of half-maximal effect; for activity change, negative = cytotoxicity: % is set by controls: 0 for no effect and ±100 for the full control effect
Method in brief: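 Decrease in cellular ATP, quantified by luciferase luminescence, reflects toxicity in normal human vascular endothelial HUV-EC-C cells given compound for 40 hr in complete culture medium. Values are AC50s from concentration-response curves.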

[2] = Cell Viability - Renal Proximal Tubule (AID 545); settings: renal proximal tubule cells viability, at 91.7 µM (top of the series);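 note: 0% = DMSO only and -100% = 100 µM tamoxifen; nearly all actives have a fitted effect of over 40% in size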
Method in brief: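 In this qHTS format, normal rat kidney-derived proximal tubule cells in complete culture medium receive compound titrations, then sit 40 hours at 37 °C before luciferase-based ATP quantitation; potency is reported as AC50 from concentration-response curves.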

[3] = qHTS Assay for Identification of Small Molecule Inducers of Hypoxia Response (AID 2120; active = well fitted curve in the direction sought with a large enough effect in the signal ratio, with a control signal flat, not every such curve was filed as active; the % refers to the signal ratio; note: 0% is about no effect)
Method in brief: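 Induction of beta-lactamase reporter activity was measured in CellSensor HRE-bla ME-180 cells after 17 h compound treatment at 37 degrees C, using CCF4 substrate and the 460nm/530nm emission ratio to derive AC50 values.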

[4] = molecular target: Tumor necrosis factor (Homo sapiens) (UniProt P01375); experiment: qHTS assay to identify small molecules that stimulate Tumor Necrosis Factor-alpha (TNF-alpha) secretion (AID 651757; active = well fitted curve in the direction sought with a large enough effect in the signal ratio; the % refers to the signal ratio; note: 0% is about no effect)
Method in brief: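 Secreted TNF-alpha from compound-treated THP-1 cells (17 hrs, 37 C) was quantified with a homogeneous time-resolved fluorescence antibody assay.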

CP203 = experiment: qHTS profiling for inhibitors of Plasmodium falciparum proliferation (AID 504749);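 note: 0% = DMSO vehicle and full inhibition = artemisinin control; nearly all actives have a fitted effect of over 60% in size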; settings: P. falciparum in erythrocytes, SYBR Green DNA, 72 h; series mostly up to 28.7 µM
Method in brief: as §1

[5] = primary cells of rat origin unless noted

Tumor necrosis factor (Homo sapiens), sequence (P01375 whole entry, looked up): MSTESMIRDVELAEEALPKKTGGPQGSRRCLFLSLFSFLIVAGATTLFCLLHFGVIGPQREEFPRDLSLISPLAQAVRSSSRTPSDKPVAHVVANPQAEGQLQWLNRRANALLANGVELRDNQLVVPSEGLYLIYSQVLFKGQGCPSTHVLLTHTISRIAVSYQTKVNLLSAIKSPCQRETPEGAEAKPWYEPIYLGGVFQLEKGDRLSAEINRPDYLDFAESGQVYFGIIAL

C[C@]12CC[C@H](O)CC1=CCC1C2CC[C@]2(C)C(=O)CC[C@@H]12 (stereo partly specified)
inactive: Potency (CP237) | Potency (CP247) | Potency (CP250) | Potency (CP260) | Potency (CP265) | Potency (CP335) | Potency (P93_24) | Potency (TAB165)

CCNC[C@H](O)c1cccc(O)c1
inactive: Potency (CP201) | Potency (CP215) | Potency (CP237) | Potency (CP247) | Potency (CP250) | Potency (CP260) | Potency (CP265) | Potency (CP268) | Potency (CP291) | Potency (CP335) | Potency (DIV14) | Potency (DIV17) | Potency (P93_24) | Potency (PC26) | Potency (TAB165)

CCOCN(C(=O)CCl)c1c(C)cccc1CC
active: Potency [1] 25.1 µM | activity change, negative = cytotoxicity [2, 5] -103%
inactive: outcome [3] | outcome [4]

C=CCc1ccc2c(c1)OCO2
inactive: Potency [1] | activity change, negative = cytotoxicity [2, 5] 1.52% [at 91.7 µM] | outcome [3] | outcome [4]

CCc1cccc(CC)c1N(COC)C(=O)CCl
inactive: outcome [3] | outcome [4]
active: Potency [1] 50.1 µM

ClC(Cl)=C(c1ccc(Cl)cc1)c1ccc(Cl)cc1
inactive: Potency [1] | activity change, negative = cytotoxicity [2, 5] -4.32% [at 91.7 µM] and -7.69% [at 91.7 µM] | outcome [3] | outcome [4]

C/C=C/c1ccc2c(c1)OCO2
inactive: Potency [1] | activity change, negative = cytotoxicity [2, 5] -9.95% [at 91.7 µM] | outcome [3] | outcome [4]

C[N+]1([O-])[C@@H]2CC(OC(=O)[C@@H](CO)c3ccccc3)C[C@@H]1[C@H]1O[C@H]12 (stereo partly specified)
inactive: Potency (CP201) | Potency (CP203) | Potency (CP237) | Potency (CP247) | Potency (CP250) | Potency (CP260) | Potency (CP265) | Potency (CP268) | Potency (CP291) | Potency (CP335) | Potency (DIV14) | Potency (DIV17) | Potency (P93_24) | Potency (PC26) | Potency (TAB165)

ClC1=C(Cl)C2(Cl)C3C4C=CC(C4)C3C1(Cl)C2(Cl)Cl (stereo unspecified)
inactive: Potency [1] | activity change, negative = cytotoxicity [2, 5] 4.94% [at 91.7 µM] | outcome [3] | outcome [4]

CNC(=O)O/N=C/C(C)(C)SC
inactive: Potency [1] | activity change, negative = cytotoxicity [2, 5] -3.02% [at 91.7 µM] | outcome [3] | outcome [4]

O=C(O)COc1ccc(Cl)cc1Cl
inactive: Potency [1] | activity change, negative = cytotoxicity [2] -12.8% | activity change, negative = cytotoxicity ([2]; primary cells of rat origin) -15.7% | outcome [3] | outcome [4]

CCNc1nc(Cl)nc(NC(C)C)n1
inactive: Potency [1] | activity change, negative = cytotoxicity [2, 5] -6.93% [at 91.7 µM] | outcome [3] | outcome [4]

ClC1=C(Cl)C2(Cl)C3C(Cl)C=CC3C1(Cl)C2(Cl)Cl (stereo unspecified)
inactive: Potency [1] | activity change, negative = cytotoxicity [2, 5] -2.85% | outcome [3] | outcome [4]

COP(=S)(OC)Oc1ccc([N+](=O)[O-])cc1
inactive: Potency [1] | activity change, negative = cytotoxicity [2, 5] -3.77% [at 91.7 µM] | outcome [3] | outcome [4]

C=CCc1ccc(OC)cc1
inactive: Potency [1] | activity change, negative = cytotoxicity [2, 5] -9.51% [at 91.7 µM] | outcome [3] | outcome [4]

O=S1OCC2C(CO1)C1(Cl)C(Cl)=C(Cl)C2(Cl)C1(Cl)Cl (stereo unspecified)
inactive: Potency [1] | activity change, negative = cytotoxicity [2, 5] -22.1% [at 91.7 µM] | outcome [3] | outcome [4]

COC(=O)NC(=S)Nc1ccccc1NC(=S)NC(=O)OC
inactive: Potency [1] | activity change, negative = cytotoxicity [2, 5] -14.2% | outcome [3] | outcome [4]

c1ccc(N=Nc2ccccc2)cc1
inactive: Potency [1] | activity change, negative = cytotoxicity [2, 5] -6.36% | outcome [3] | outcome [4]

ClC1=C(Cl)C2(Cl)C3C4CC(C5OC45)C3C1(Cl)C2(Cl)Cl (stereo unspecified)
inactive: Potency [1] | activity change, negative = cytotoxicity [2, 5] -5.71% [at 91.7 µM] | outcome [3] | outcome [4] | Potency (CP201) | Potency (CP203) | Potency (CP215) | Potency (CP237) | Potency (CP247) | Potency (CP250) | Potency (DIV14) | Potency (DIV17) | Potency (P93_24) | Potency (PC26) | Potency (TAB165)

CC(C)c1c(CN(C)[C@@H](C)Cc2ccccc2)n(C)n(-c2ccccc2)c1=O
inactive: Potency (CP201) | Potency (CP203) | Potency (CP215) | Potency (CP237) | Potency (CP247) | Potency (CP250) | Potency (CP260) | Potency (CP265) | Potency (CP268) | Potency (CP291) | Potency (CP335) | Potency (DIV14) | Potency (DIV17) | Potency (P93_24) | Potency (PC26) | Potency (TAB165)

C[C@@]12CC[C@H]3[C@@H](CC[C@@H]4C[C@H]5S[C@H]5C[C@]43C)[C@H]1CC[C@H]2O
inactive: Potency (CP201) | Potency (CP203) | Potency (CP215) | Potency (CP237) | Potency (CP247) | Potency (CP250) | Potency (CP260) | Potency (CP265) | Potency (CP268) | Potency (CP291) | Potency (CP335) | Potency (DIV14) | Potency (DIV17) | Potency (P93_24) | Potency (PC26) | Potency (TAB165)

C[C@H](N)[C@@H](O)c1ccccc1
inactive: Potency (CP201) | Potency (CP203) | Potency (CP215) | Potency (CP237) | Potency (CP247) | Potency (CP250) | Potency (CP260) | Potency (CP265) | Potency (CP268) | Potency (CP335) | Potency (DIV14) | Potency (DIV17) | Potency (P93_24) | Potency (PC26) | Potency (TAB165)

CC(=O)O[C@H]1CC[C@@]2(C)C(=CC[C@@H]3[C@H]2CC[C@]2(C)C(=O)CC[C@H]32)C1
inactive: Potency (CP201) | Potency (CP203) | Potency (CP215) | Potency (CP237) | Potency (CP247) | Potency (CP250) | Potency (CP260) | Potency (CP265) | Potency (CP268) | Potency (CP291) | Potency (CP335) | Potency (DIV14) | Potency (DIV17) | Potency (P93_24) | Potency (PC26) | Potency (TAB165)
